According to article PMC7826789 (International Journal of Molecular Sciences, 2021):

What follows are compounds tested on TIE1. Conditions: Compound Concentration (nM):1000.
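Note: KINOMEscan scanMAX binding as percent activity remaining versus control; lower means stronger binding.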

| SMILES | Percent Control |
| --- | --- |
| NS(=O)(=O)c1ccc(N/N=C2\C(=O)Nc3ccc(C(=O)NCCc4c[nH]cn4)cc32)cc1 [GW300660X] | 100% |
| Cl.O=C(Nc1ccc(Oc2ccc3[nH]c(NC(=O)c4ccco4)nc3c2)cc1)Nc1cc(C(F)(F)F)ccc1F [GW683134A] | 1.1% |
| CN(C)CCNC(=O)Nc1ccc(N(C)c2ccnc(Nc3ccc(CS(C)(=O)=O)cc3)n2)cc1.Cl [GW830900A] | 72% |
| CCn1c(-c2nonc2N)nc2c(C#CC(C)(C)O)nc(OCCNC)cc21.Cl [GSK949675] | 100% |
| NS(=O)(=O)c1ccc(N/N=C2\C(=O)Nc3ccc(C(=O)NCc4ccncc4)cc32)cc1 [GW300657X] | 85% |
| Cl.O=S1CCN(Cc2ccc(-c3ccc4ncnc(Nc5ccc(OCc6ccccc6)c(F)c5)c4c3)o2)CC1 [GW576924A] | 100% |
| Cl.O=C(O[C@H]1CN[C@H](C#Cc2cc3ncnc(Nc4ccc5c(cnn5Cc5ccccc5)c4)c3s2)C1)N1CCOCC1 [GSK200398A] | 100% |

What follows are compounds tested on T1, TIE2. Conditions: Compound Concentration (nM):1000.
T1 construct: gene TEK

| SMILES | Percent Control |
| --- | --- |
| CN1CCN(C(=O)c2ccc(NC(=O)Nc3ccc(N(C)c4ccnc(Nc5ccc(CS(C)(=O)=O)cc5)n4)cc3)cc2)CC1.Cl [GW830263A] | 41% |
| COc1cc2ncnc(Nc3ccc4c(cnn4Cc4ccccc4)c3)c2cc1OC.Cl [GW282449A] | 100% |
| CC1=C(C(=O)Nc2ccc3[nH]ncc3c2)C(c2ccc3ccccc3c2)CC(=O)N1 (centres unmarked) [GSK270822A] | 96% |
| O=C(Nc1n[nH]c2nc(-c3ccc(O)cc3)c(Br)cc12)C1CC1 [SB-725317] | 100% |
| CCS(=O)(=O)c1ccc(OC)c(Nc2ncc(-c3cccc(F)c3)o2)c1 [GW621970X] | 100% |
| COc1ccc2cc(-c3c(-c4ccncc4)nc(-c4ccc(S(C)(=O)=O)cc4C)n3C)ccc2c1 [SB-633825] | 2.4% |
| COc1ccccc1-c1cc(/C=C2\C(=O)Nc3ncc(Br)cc32)cc(Br)c1O [GW442130X] | 95% |
| CN(C)c1cc2c(Nc3ccc4c(cnn4Cc4ccccc4)c3)ncnc2cn1 [GW282974X] | 100% |
| COc1ccc2[nH]c3c4[nH]c5ccc(OC)cc5c4c4c(c3c2c1)C(=O)NC4=O [GW296115X] | 100% |
| COc1cccc(-n2ncc3c(N/N=C/c4ccncc4)ncnc32)c1 [GW784752X] | 100% |
| CC1=C(C(=O)Nc2ccc3[nH]ncc3c2)C(c2ccc(Cl)c(Cl)c2)CC(=O)N1 (centres unmarked) [GSK299115A] | 100% |
| COc1ccc(COc2ccc(Cc3cnc(N)nc3N)cc2OC)cc1 [GW632580X] | 100% |
| NS(=O)(=O)c1ccc(N/N=C2\C(=O)Nc3ccc(Cl)cc32)cc1 [GW280670X] | 100% |
| COc1cccc(-c2c[nH]c3c(N/N=C/c4ccncc4)ncnc23)c1 [GW814408X] | 100% |
| COC(=O)Nc1nc2ccc(Oc3ccc(NC(=O)Nc4cc(C(F)(F)F)ccc4F)cc3)cc2s1.Cl [GW693917A] | 0.6% |
| COc1ccc2c(-c3ccnc(Nc4cccc(OC(F)(F)F)c4)n3)cnn2n1 [GW810372X] | 100% |
| NS(=O)(=O)c1ccc(N/N=C2\C(=O)Nc3ccc(-c4cnco4)cc32)cc1 [GW276655] | 100% |
| Cl.c1ccc(Cc2nc3ccc(Nc4ncnc5ccccc45)cc3[nH]2)cc1 [GR269666A] | 100% |
| C/C(Nc1ccc(S(N)(=O)=O)cc1)=C1/C(=O)Nc2ccccc21 [GW335962X] | 100% |
| COc1cc(N2CCN(C(C)C)CC2)ccc1Nc1nc(Nc2ccc(F)cc2C(=O)NC[C@@H](O)CO)c2cc[nH]c2n1 [GSK1392956A] | 100% |
| Nc1ncnc2occ(-c3ccc(NC(=O)Nc4cc(C(F)(F)F)ccc4F)cc3)c12 [GW770249X] | 3.8% |
| CC(C)COC(=O)c1ccc2c(c1)/C(=C/Nc1ccc(S(N)(=O)=O)cc1)C(=O)N2 [GW416981X] | 100% |
| Cl.O=C(Nc1ccc(Oc2ccc3[nH]c(NC(=O)c4ccccc4)nc3c2)cc1)Nc1cc(C(F)(F)F)ccc1F [GW709042A] | 7.5% |
| CCc1ccc(Oc2nccc(-c3c(-c4ccc(F)cc4)ncn3C3CCNCC3)n2)cc1 [SB-242719] | 100% |
| COc1cc(C)c(N(C)C(=O)CN(C)C)cc1Nc1nc(Nc2cccc(F)c2C(N)=O)c2cc[nH]c2n1 [GSK2219385] | 100% |
